An excerpt weighted towards active compounds, which were near 32% of everything screened.
PostGolgi yeast: growth inhibition of a yeast mutant, post-Golgi transport screen. inhibition, % at 10 µM. 0.9% of 98,000 active. post-Golgi transport phenotypic cell assay;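 further: yeast cells grown in 1536-well plates; yeast grown about 18 h at 30C before absorbance read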
CYP2C19 inhib: human CYP2C19 inhibition | AID 778 | inhibition, % at 5 µM | 21% of 96,000 active | CYP2C19 Supersomes, luciferin-H EGE luminescence, 30 min;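 active means CYP2C19 inhibition above a set limit at 5 µM in the primary screen, cut at about 50% in these data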;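 further: plate controls were negative control wells for no effect and 2.5 mM tranylcypromine positive control for full effect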
Target sequence (P33261 whole entry, looked up): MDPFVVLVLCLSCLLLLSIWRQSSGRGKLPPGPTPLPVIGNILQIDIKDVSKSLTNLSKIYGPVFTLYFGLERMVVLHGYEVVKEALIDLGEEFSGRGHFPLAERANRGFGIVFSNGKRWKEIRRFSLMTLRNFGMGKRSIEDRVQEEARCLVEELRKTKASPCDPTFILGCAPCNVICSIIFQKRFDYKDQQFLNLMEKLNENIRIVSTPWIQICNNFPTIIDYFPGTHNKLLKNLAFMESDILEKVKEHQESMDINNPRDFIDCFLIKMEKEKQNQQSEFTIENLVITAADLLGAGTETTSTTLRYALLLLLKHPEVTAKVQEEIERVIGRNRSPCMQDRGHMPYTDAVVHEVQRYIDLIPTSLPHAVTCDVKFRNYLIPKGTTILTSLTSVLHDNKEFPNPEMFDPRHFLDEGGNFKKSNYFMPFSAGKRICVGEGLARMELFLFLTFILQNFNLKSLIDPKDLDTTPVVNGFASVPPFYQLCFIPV
PostGolgi ctrl: inhibits growth of the yeast control strain; inhibition, % at 10 µM; AID 738; 5% of 98,000 active; efflux-deficient yeast background strain, growth absorbance A615, 16 h
CYP2C9 inhib: human CYP2C9 inhibition; inhibition, % at 5 µM; CYP2C9 Supersomes, luciferin-H conversion, luminescence; 20% of 96,000 active; P11712;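 active means blocking of liver enzyme CYP2C9 beyond about 50% at 5 µM, limit read from the data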
CYP2C19 activ: increases human CYP2C19 enzyme activity; P33261; recombinant CYP2C19, luciferin-H EGE luminescence; active compounds read high; 0 = fully inhibited enzyme, 1 = untreated enzyme; activation factor at 5 µM; 96,000 tested, under 10 active; AID 1025;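 active means activation factor of at least 2 at 5 µM in the primary screen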;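 further: 0 = wells with 2.5 mM tranylcypromine and 1 = vehicle-only wells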
CYP2C9 activ: increases human cytochrome P450 2C9 activity; recombinant CYP2C9, luciferin-H conversion, luminescence; active compounds read high; factor 1 = untreated enzyme, 0 = blocked; activation factor at 5 µM; 1.4% of 96,000 active; AID 1024;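 active means activation factor of 2 or more for CYP2C9 at a 5 µM dose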;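 further: 0 = sulfaphenazole-blocked wells and 1 = vehicle-only wells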
The depositor's hits bear a star; nt = not tested or not shown. Unless noted, no stated cut-off is given here; in the data, active means inhibition above about 30%; inactive means the rest.

SMILES	PostGolgi yeast	CYP2C19 inhib	PostGolgi ctrl	CYP2C9 inhib	CYP2C19 activ	CYP2C9 activ
CCCOc1ccc(/C(O)=C2/C(=O)C(=O)N(CCCOC)C2c2ccncc2)cc1 (stereo not given)	-4	-17	1	-6	1.2	1.1
Cc1cc(S(=O)(=O)N(C)CCc2ccccc2)ccc1-n1cnnn1	11	57*	7	26	0.4	0.7
COc1cc(NC(=S)NN2CCN(C)CC2)cc(OC)c1	6	3	14	10	1	0.9
O=C(CSc1ccccn1)c1ccc2c(c1)OCO2	-6	98*	7	26	0	0.7
CN(C(=O)c1cccc(C#N)c1)c1nnc(-c2cnccn2)s1	18	9	-4	-5	0.9	1
CCOC(=O)C1CCN(C(=O)CN(c2ccc(OC)cc2)S(=O)(=O)c2c(C)noc2C)CC1	-1	23	10	14	0.8	0.9
COc1ccc(CCNc2nncc(=O)[nH]2)cc1OC	-4	20	13	18	0.8	0.8
Cc1ccc(S(=O)(=O)N(C)c2ccccc2)cc1	-3	94*	1	-65	0.1	1.6
O=C(c1cc(-c2ccncc2)nc2ccccc12)N1CCN(c2ccc(N3CCOCC3)nn2)CC1	2	38	6	68*	0.6	0.3
O=C(OCCN1CCOCC1)C(c1ccccc1)c1ccccc1	1	70*	2	56*	0.3	0.4
O=C1c2ccccc2C(O)(Cc2ccccc2)N1c1ccc2c(c1)OCO2 (stereo not given)	0	87*	4	90*	0.1	0.1
CC(C)CC(=O)NC(NC(=S)Nc1sc2c(c1C#N)CCCC2)C(Cl)(Cl)Cl (stereo not given)	3	53*	11	100*	0.5	0
COc1ccc(-c2cn3c(C)c(C(=O)Nc4cccc(NC(C)=O)c4)sc3n2)cc1	-7	59*	1	-8	0.4	1.1
COc1ccc(Nc2nnc(Cc3ccc(Cl)cc3)c(=O)[nH]2)c(OC)c1	-1	39	5	62*	0.6	0.4
COc1ccc(OC)c(S(=O)(=O)N2CCC(C(=O)N3CCc4ccccc4C3)CC2)c1	3	78*	13	-8	0.2	1.1
Cc1cc(C(=O)NNC(=S)NC(C)c2ccccc2)c2ccccc2n1 (stereo not given)	4	-4	-1	55*	1	0.4
COc1cccc(-c2nn(C)c3sc(C(=O)NCc4ccc5c(c4)OCO5)cc23)c1	-9	76*	30*	87*	0.2	0.1
CCc1nnc(SCC(=O)N2CCCc3ccccc32)nc1CC	3	78*	4	56*	0.2	0.4
CCCCN1CC(O)=C(c2nc3ccccc3s2)C1=N	2	45	7	64*	0.5	0.4
O=C(Nn1c(Cc2cccs2)nc2ccccc2c1=O)c1cccs1	-10	84*	-1	80*	0.2	0.2
CC(NC(=O)COc1ccccc1)C(c1ccccc1)N1CCN(C)CC1 (stereo not given)	-2	46	0	14	0.5	0.9
CSc1nnc(-c2ccccc2Cl)n1N	0	-21	7	-27	1.2	1.3
CCOC(=O)C1=C2SCC(=O)N2C(N)=C(C#N)C1	4	7	10	-4	0.9	1
CC(Nc1n[nH]c(=S)[nH]c1=O)C(=O)OCc1ccccc1 (stereo not given)	-10	11	-10	90*	0.9	0.1
Cc1oc(-c2ccccc2F)nc1CN1CCC(C(=O)NCc2cccs2)CC1	6	-3	-6	-76	1	1.8
SMILES	PostGolgi yeast	CYP2C19 inhib	PostGolgi ctrl	CYP2C9 inhib	CYP2C19 activ	CYP2C9 activ
CC1(C)C(c2cccs2)=NC(c2ccccc2)N1O (stereo not given)	9	42	24	13	0.6	0.9
COc1ccccc1-n1c(=O)oc2ccc(Cl)cc2c1=O	13	27	60*	20	0.7	0.8
O=c1c(Cl)c(NCCCO)cnn1-c1nc2ccccc2[nH]1	8	46	-4	5	0.5	1
COc1ccc(CC(=O)Nc2ccc(S(=O)(=O)Nc3ncccn3)cc2)cc1	-11	0	29	-10	1	1.1
CCOCCCNC(=O)c1cc(C)nn1-c1ccccc1	-5	6	5	18	0.9	0.8
Cc1cccc(OCCC(=O)OCC(=O)N2CCc3ccccc32)c1	1	53*	9	-45	0.5	1.5
COc1ccc(S(=O)(=O)N2CCC(C(=O)N3CCCC3)CC2)cc1Cl	-8	89*	-8	22	0.1	0.8
COc1ccc(CCNC(=O)c2cnn3cccnc23)cc1OC	18	27	4	-7	0.7	1.1
Cc1ccc(S(=O)(=O)CCSc2nc(C)cc(C)c2C#N)cc1	1	46	9	-29	0.5	1.3
CCOC(=O)c1c(C)nc2sc(C(=O)Nc3ccc(C(C)=O)cc3)c(N)c2c1-c1ccc(OC)cc1	-7	60*	8	62*	0.4	0.4

High-throughput results (PubChem)
